Test results: PubChem BioAssay AID2235 (The Scripps Research Institute Molecular Screening Center, 2010)
The whole screen tested about 320,000 compounds, of which about 2,800 (0.88%) were called active.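 How the source made its calls: active means inhibition above the mean inhibition of all tested compounds plus 3 SD, computed separately for each screening campaign (cut at about 15% in these data); inactive means the rest.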 For the sample, actives were picked, then their nearest neighbours and some compounds at random.

molecular target: Serine/threonine-protein phosphatase PP1-alpha catalytic subunit (Homo sapiens) (UniProt P62136); test: inhibition of human PP1 catalytic subunit – biochemical, fluorescence, OMFP substrate, single point, counter-screen for PP5 inhibitor project, primary screen (AID 2235); details: purified PP1alpha, at 6.7 µM, stronger effect = higher value
Sequence (P62136 whole entry, looked up): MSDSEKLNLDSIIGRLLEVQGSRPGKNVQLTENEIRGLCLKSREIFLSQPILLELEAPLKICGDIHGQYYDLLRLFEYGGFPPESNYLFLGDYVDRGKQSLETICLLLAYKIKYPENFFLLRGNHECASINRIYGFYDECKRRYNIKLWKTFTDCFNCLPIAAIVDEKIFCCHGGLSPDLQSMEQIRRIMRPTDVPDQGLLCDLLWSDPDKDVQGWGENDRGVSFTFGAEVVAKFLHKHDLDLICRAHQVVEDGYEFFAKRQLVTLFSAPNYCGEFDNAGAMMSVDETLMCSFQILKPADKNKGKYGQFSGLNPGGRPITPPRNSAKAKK

**Q.** With C=C(Br)Cn1c(CCCC)nc2ccccc21 as the compound, how does the inhibition read?
**A.** -2.53% (inactive)

**Q.** Which inhibition does the source give for CCOc1ccc(C)cc1S(=O)(=O)NC1CCCCCC1 here?
**A.** 0.47% (inactive)

**Q.** How did the inhibition turn out when NC(N)=N/N=C/c1ccc(OCc2ccc(Cl)cc2Cl)cc1 was run?
**A.** 37.2% (active)

**Q.** Which inhibition does the source give for Cc1cc(C)c(S(=O)(=O)NCC(c2ccc3c(c2)OCO3)N2CCOCC2)c(C)c1 (configuration not stated) here?
**A.** -3.95% (inactive)

**Q.** How did the inhibition turn out when Cc1cccc(OCC(O)Cn2c(=N)n(CCN3CCOCC3)c3ccccc32)c1 (configuration not stated) was run?
**A.** 26% (active)

**Q.** How did the inhibition turn out when NS(=O)(=O)c1ccc(CCNC(=O)COC(=O)COc2cccc(C(F)(F)F)c2)cc1 was run?
**A.** -0.82% (inactive)

**Q.** Cc1ccc2c(c1)NCC(C(=O)NC1CCC(C)CC1)O2 (configuration not stated) was tested. Which inhibition did it give?
**A.** -3.3% (inactive)

**Q.** For CSC1=NCCN1C(=O)Cc1cccc2ccccc12, which inhibition is on record?
**A.** -1.43% (inactive)

**Q.** Which inhibition does the source give for Clc1ccc2c(c1)C1=C(C(c3ccncc3)O2)C(c2ccc(Br)cc2)n2ncnc2N1 (configuration not stated) here?
**A.** 20.3% (active)

**Q.** Which inhibition does the source give for Nn1c(SCc2ccccc2)nnc1C1CCCCC1 here?
**A.** -2.09% (inactive)

**Q.** With COc1ccc(S(=O)(=O)N(C)CC(=O)N2CCCC2)cc1Cl as the compound, how does the inhibition read?
**A.** -3.22% (inactive)

**Q.** For O=C(NCc1ccc2c(c1)OCO2)c1cc(F)c(F)cc1Cl, which inhibition is on record?
**A.** 2.6% (inactive)

**Q.** Which inhibition does the source give for O=C(CSc1nc2ccccc2[nH]1)N/N=C/C=C\c1ccccc1[N+](=O)[O-] here?
**A.** -2.41% (inactive)

**Q.** How did the inhibition turn out when COc1ccc(OC(C)C(=O)Nc2cccnc2)cc1 (configuration not stated) was run?
**A.** 3% (inactive)

**Q.** Which inhibition does the source give for O=C(c1cn(-c2ccccc2)nc1-c1cccnc1)N1CCN(S(=O)(=O)c2ccccc2F)CC1 here?
**A.** -1.36% (inactive)

**Q.** For Cn1c(Nc2cccc(Cl)c2)nc2ccccc21, which inhibition is on record?
**A.** -3.75% (inactive)

**Q.** How did the inhibition turn out when CCCOc1ccc(C2C(C(=O)c3ccc(C)o3)=C(O)C(=O)N2CCCn2ccnc2)cc1 (configuration not stated) was run?
**A.** 33.5% (active)

**Q.** Which inhibition does the source give for C=CCn1c(=NC(=O)c2ccc(S(=O)(=O)N3CCCC3)cc2)sc2cc(NC(C)=O)ccc21 here?
**A.** 21.1% (active)

**Q.** How did the inhibition turn out when COc1ccc(NC(=O)c2cc(-c3ccc(C)o3)nc3ccccc23)cc1 was run?
**A.** -1.75% (inactive)

**Q.** Which inhibition does the source give for CCN(CCCNC(=O)c1ccc2c(c1)NC(=O)CN2C)c1cccc(C)c1 here?
**A.** -0.43% (inactive)

**Q.** For CCCCn1c(N)c(N(CC(C)C)C(=O)c2cccc(S(=O)(=O)N3CC(C)OC(C)C3)c2)c(=O)[nH]c1=O (configuration not stated), which inhibition is on record?
**A.** -0.35% (inactive)

**Q.** How did the inhibition turn out when Cc1nnc(NC(=O)/C=C/c2ccco2)s1 was run?
**A.** -3.35% (inactive)

**Q.** How did the inhibition turn out when Cc1ccc(OCC(=O)N2CCN(S(=O)(=O)c3ccc(Cl)s3)CC2)cc1C was run?
**A.** 2.28% (inactive)

**Q.** For COc1cc(C2C(C(=O)c3ccco3)=C(O)C(=O)N2c2cc(C)on2)ccc1OCc1ccccc1 (configuration not stated), which inhibition is on record?
**A.** 13.9% (inactive)

**Q.** Which inhibition does the source give for C=CCn1c(N)cc(=O)nc1SCC(=O)Nc1cccc2ccccc12 here?
**A.** 2.61% (inactive)

**Q.** For COc1ccc(-n2nc3c(N4CCC(C(=O)NCc5ccccc5)CC4)nnc(C)c3c2C)cc1, which inhibition is on record?
**A.** 4.6% (inactive)

**Q.** For CN(C)CCNC(=O)c1[nH]nc2c1CCc1ccccc1-2, which inhibition is on record?
**A.** -1.2% (inactive)
